Laboratory results reported in the supplement of paper PMC10849652.
The full data set covers some 7,900 targets. This sample favours those with a hit. About 0.6% of all pairs of compound and target were hits.

How the values were obtained:
Assay in all cases: log2 fold change, soluble protein after heating vs DMSO (PISA); higher = thermal stabilisation; K562 cells, 10 uM, 30 min; active = over 0.2 and 3.5 SD of the protein, either way, in both replicates (recomputed)
[1] = compound: Cc1ccc(NC(=O)c2ccc(CN3CC[C@H](N(C)C)C3)c(C(F)(F)F)c2)cc1Nc1nccc(-c2cncnc2)n1 [bafetinib]
Method in brief: (§1)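 K562 cells at 2×10^6 cells/mL were given 10 μM compound for 30 min. Aliquots then went through 3 min of heating across 48°C-58°C, were pooled, and were extracted in PBS with 0.5% NP-40 at 4°C, and the supernatant after 21,000xg for 90 min was quantified by TMTpro 16plex LC-MS/MS with channel sums equalised. Thermal stability relative to control samples, from duplicates, is given as log2 fold change.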

[2] = compound: Cc1cccc(CC(=O)N2CCc3c2ccc(-c2cn(C)c4ncnc(N)c24)c3F)n1
Method in brief: as §1

[3] = compound: Cc1cn(-c2cc(NC(=O)c3ccc(C)c(Nc4nccc(-c5cccnc5)n4)c3)cc(C(F)(F)F)c2)cn1 [nilotinib]
Method in brief: as §1

[4] = compound: Cc1nc(Nc2n[nH]c3c2CN(C(=O)N[C@H](CN(C)C)c2ccccc2)C3(C)C)c2sccc2n1
Method in brief: as §1

[5] = compound: Cc1nc(Nc2ncc(C(=O)Nc3c(C)cccc3Cl)s2)cc(N2CCN(CCO)CC2)n1 [dasatinib]
Method in brief: as §1

[6] = compound: Cc1ncc(-c2ccnc(Nc3ccc(S(C)(=O)=O)cc3)n2)n1C(C)C
Method in brief: as §1

[7] = compound: Cn1cc(-c2ccc3c(c2)CCN3C(=O)Cc2cccc(C(F)(F)F)c2)c2c(N)ncnc21
Method in brief: as §1

[8] = compound: Cn1cc(-c2ccc3nnc(C(F)(F)c4ccc5ncccc5c4)n3n2)cn1
Method in brief: as §1

[9] = compound: Cn1cncc1[C@@](N)(c1ccc(Cl)cc1)c1ccc2c(c1)c(-c1cccc(Cl)c1)cc(=O)n2C [tipifarnib]
Method in brief: as §1

[10] = compound: FC(F)(F)c1ccc(/C=C/c2nc(COc3ccc(CCCCn4ccnn4)cc3)co2)cc1 [mubritinib]
Method in brief: as §1

[11] = compound: NC(=O)Nc1cc(-c2cccc(F)c2)sc1C(=O)N[C@H]1CCCNC1
Method in brief: as §1

[12] = compound: NC(=O)c1cnc(N[C@@H]2CCCC[C@@H]2N)nc1Nc1cccc(-n2nccn2)c1
Method in brief: as §1

[13] = compound: NC1(c2ccc(-c3nc4ccn5c(=O)[nH]nc5c4cc3-c3ccccc3)cc2)CCC1
Method in brief: as §1

[14] = compound: NCC(=O)Nc1ccc(-n2nc(C(F)(F)F)cc2-c2ccc3c(ccc4ccccc43)c2)cc1
Method in brief: as §1

[15] = compound: Nc1ccccc1NC(=O)c1ccc(CNC(=O)OCc2cccnc2)cc1 [entinostat]
Method in brief: as §1

[16] = compound: O=C(CCCCCCC(=O)Nc1ccccc1)NO [vorinostat]
Method in brief: as §1

[17] = compound: O=C(CCCCCCNC(=O)c1cnc(N(c2ccccc2)c2ccccc2Cl)nc1)NO [citarinostat]
Method in brief: as §1

[18] = compound: O=C(O)c1ccc2c(c1)nc(Nc1cccc(Cl)c1)c1ccncc12 [silmitasertib]
Method in brief: as §1

[19] = compound: O=C1NC(=O)C(c2cnc3ccccn23)=C1c1cn2c3c(cc(F)cc13)CN(C(=O)N1CCCCC1)CC2
Method in brief: as §1

[20] = compound: c1cc(OCCN2CCCCC2)cc(-c2n[nH]c3ccc(-c4nnc[nH]4)cc23)c1
Method in brief: as §1

Measured: log2 fold change

CNOT4 isoform 6 (UniProt O95628)
inactive: [1] -0.088 | [2] -0.036 | [3] -0.024 | [4] -0.042 | [5] -0.034 | [6] -0.003 | [7] 0.021 | [8] 0.033 | [9] 0.027 | [10] 0.023 | [11] 0.033 | [12] -0.046 | [13] -0.074 | [14] -0.026 | [15] -0.009 | [16] 0.052 | [17] 0.038 | [18] 0.023 | [19] -0.043 | [20] -0.037

CLUH, A0A494C0R8
active: [8] 0.532
inactive: [1] 0.016 | [2] -0.445 | [3] 0.264 | [4] 0.015 | [5] -0.051 | [6] 0 | [7] -0.018 | [9] 0.145 | [10] 0.072 | [11] 0.031 | [12] 0.031 | [13] -0.003 | [14] -0.062 | [15] 0.09 | [16] 0.195 | [17] -0.026 | [18] 0.046 | [19] 0.118 | [20] -0.08

CRLF3 (UniProt Q8IUI8)
inactive: [1] -0.032 | [2] -0.045 | [3] -0.043 | [4] -0.117 | [5] -0.145 | [6] 0.011 | [7] 0.025 | [8] 0.024 | [9] -0.018 | [10] 0.032 | [11] 0.016 | [12] -0.233 | [13] -0.165 | [14] -0.105 | [15] 0.025 | [16] -0.023 | [17] 0.047 | [18] 0.104 | [19] -0.003 | [20] -0.057

CDK5RAP3 isoform 4 (UniProt Q96JB5)
Chain of UniProt Q96JB5 (Q96JB5 whole entry, looked up): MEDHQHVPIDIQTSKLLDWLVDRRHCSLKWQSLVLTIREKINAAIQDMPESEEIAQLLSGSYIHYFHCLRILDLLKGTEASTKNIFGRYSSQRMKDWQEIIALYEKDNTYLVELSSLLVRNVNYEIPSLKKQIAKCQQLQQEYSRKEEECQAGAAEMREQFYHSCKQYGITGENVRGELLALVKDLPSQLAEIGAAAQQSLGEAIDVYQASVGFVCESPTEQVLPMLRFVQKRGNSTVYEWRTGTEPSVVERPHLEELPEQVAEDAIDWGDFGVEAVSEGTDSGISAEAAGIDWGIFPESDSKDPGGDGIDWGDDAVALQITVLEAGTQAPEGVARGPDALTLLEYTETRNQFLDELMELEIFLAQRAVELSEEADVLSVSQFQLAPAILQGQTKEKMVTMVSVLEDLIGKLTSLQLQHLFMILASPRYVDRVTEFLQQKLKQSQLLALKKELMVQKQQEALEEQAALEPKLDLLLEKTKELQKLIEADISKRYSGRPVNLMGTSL
inactive: [1] 0.039 | [2] 0.122 | [3] -0.094 | [4] 0.012 | [5] -0.082 | [6] 0.054 | [7] 0.008 | [8] 0.024 | [9] -0.052 | [10] 0.083 | [11] -0.025 | [12] -0.029 | [13] -0.092 | [14] -0.097 | [15] 0.056 | [16] 0.04 | [17] 0.065 | [18] -0.004 | [19] -0.04 | [20] 0.019

CLCN3 (UniProt P51790)
Chain of UniProt P51790 (P51790 whole entry, looked up): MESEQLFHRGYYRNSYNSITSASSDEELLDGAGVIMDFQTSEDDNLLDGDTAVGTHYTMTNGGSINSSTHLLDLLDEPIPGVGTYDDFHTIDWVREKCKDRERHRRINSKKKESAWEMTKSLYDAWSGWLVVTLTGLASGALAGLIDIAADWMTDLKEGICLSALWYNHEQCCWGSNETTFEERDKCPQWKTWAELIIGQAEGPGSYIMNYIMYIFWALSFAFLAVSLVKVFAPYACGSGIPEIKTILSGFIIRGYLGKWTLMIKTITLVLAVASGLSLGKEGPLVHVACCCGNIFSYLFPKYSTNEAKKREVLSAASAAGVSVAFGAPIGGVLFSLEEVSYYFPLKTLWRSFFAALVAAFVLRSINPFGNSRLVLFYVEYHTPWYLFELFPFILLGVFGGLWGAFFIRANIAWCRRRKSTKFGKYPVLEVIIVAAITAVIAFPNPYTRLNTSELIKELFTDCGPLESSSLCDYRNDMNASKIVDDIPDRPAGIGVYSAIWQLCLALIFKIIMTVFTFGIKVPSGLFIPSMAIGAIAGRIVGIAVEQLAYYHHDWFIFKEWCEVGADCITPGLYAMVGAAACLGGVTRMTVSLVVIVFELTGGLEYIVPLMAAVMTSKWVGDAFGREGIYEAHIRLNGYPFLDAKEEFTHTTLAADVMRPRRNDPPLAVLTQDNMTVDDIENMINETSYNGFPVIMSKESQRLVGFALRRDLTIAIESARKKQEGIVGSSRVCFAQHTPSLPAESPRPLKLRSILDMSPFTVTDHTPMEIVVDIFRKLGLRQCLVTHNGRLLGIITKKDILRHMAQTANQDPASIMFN
inactive: [1] -0.112 | [2] -0.022 | [3] -0.007 | [4] 0.04 | [5] 0.019 | [6] -0.027 | [7] 0.03 | [8] 0.049 | [9] 0.015 | [10] 0.024 | [11] -0.019 | [12] -0.099 | [13] -0.264 | [14] -0.078 | [15] -0.012 | [16] -0.022 | [17] 0.011 | [18] 0.011 | [19] 0.038 | [20] -0.01

CETN3 (UniProt O15182)
Chain of UniProt O15182 (O15182 whole entry, looked up): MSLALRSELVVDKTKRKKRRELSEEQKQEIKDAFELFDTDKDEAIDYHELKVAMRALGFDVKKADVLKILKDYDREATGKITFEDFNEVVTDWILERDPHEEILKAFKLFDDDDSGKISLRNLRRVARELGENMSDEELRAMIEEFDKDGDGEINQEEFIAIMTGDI
inactive: [1] -0.052 | [3] -0.051 | [4] 0.04 | [5] 0.068 | [6] -0.013 | [7] -0.026 | [8] -0.006 | [9] 0.086 | [10] 0.112 | [11] -0.016 | [12] -0.059 | [13] -0.031 | [14] -0.102 | [15] 0.033 | [16] -0.126 | [17] -0.002 | [18] 0.032 | [19] -0.1 | [20] -0.061
active: [2] -0.249

CERS2 (UniProt Q96G23)
Chain of UniProt Q96G23 (Q96G23 whole entry, looked up): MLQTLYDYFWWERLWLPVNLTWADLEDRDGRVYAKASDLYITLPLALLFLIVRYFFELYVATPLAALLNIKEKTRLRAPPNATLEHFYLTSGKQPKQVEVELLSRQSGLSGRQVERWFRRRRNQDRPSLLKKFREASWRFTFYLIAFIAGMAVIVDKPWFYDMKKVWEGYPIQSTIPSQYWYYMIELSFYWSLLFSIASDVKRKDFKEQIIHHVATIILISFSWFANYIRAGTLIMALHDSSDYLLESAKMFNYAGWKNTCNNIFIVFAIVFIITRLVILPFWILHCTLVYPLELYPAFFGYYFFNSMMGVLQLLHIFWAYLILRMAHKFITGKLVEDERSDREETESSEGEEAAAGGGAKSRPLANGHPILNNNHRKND
inactive: [1] -0.177 | [2] 0.064 | [3] -0.128 | [4] -0.015 | [5] -0.113 | [6] 0.028 | [7] -0.034 | [8] 0.028 | [9] -0.074 | [10] -0.03 | [11] -0.015 | [12] 0 | [13] -0.103 | [14] -0.019 | [15] 0.04 | [16] 0.057 | [17] 0.035 | [18] -0.018 | [19] 0.027 | [20] -0.087

CCNB1 (UniProt P14635)
inactive: [1] -0.018 | [2] 0.009 | [3] 0.04 | [4] -0.156 | [5] 0.02 | [6] -0.025 | [7] 0.006 | [8] 0.003 | [9] 0.02 | [10] 0.08 | [11] -0.031 | [12] -0.015 | [13] -0.03 | [14] 0.016 | [15] -0.002 | [16] 0 | [17] 0.031 | [18] -0.015 | [19] -0.076 | [20] -0.032

CSTF2 (UniProt P33240)
inactive: [1] -0.05 | [2] -0.061 | [3] -0.029 | [4] 0.074 | [5] 0.007 | [6] 0.047 | [7] -0.011 | [8] -0.014 | [9] 0.028 | [10] -0.046 | [11] 0.015 | [12] -0.054 | [13] 0.086 | [14] -0.031 | [15] -0.028 | [16] -0.08 | [17] -0.011 | [18] 0.07 | [19] -0.049 | [20] -0.042

CRKL (UniProt P46109)
inactive: [2] 0.013 | [4] -0.054 | [6] 0.023 | [7] 0.004 | [8] 0.028 | [9] 0.024 | [10] 0.049 | [12] -0.019 | [13] -0.015 | [14] -0.005 | [15] 0.004 | [16] 0.023 | [17] 0.005 | [18] 0.066 | [19] -0.031 | [20] -0.064
active: [1] -1.41 | [3] -1.34 | [5] -2.17 | [11] -1.11

CD151 (UniProt P48509)
Chain of UniProt P48509 (P48509 whole entry, looked up): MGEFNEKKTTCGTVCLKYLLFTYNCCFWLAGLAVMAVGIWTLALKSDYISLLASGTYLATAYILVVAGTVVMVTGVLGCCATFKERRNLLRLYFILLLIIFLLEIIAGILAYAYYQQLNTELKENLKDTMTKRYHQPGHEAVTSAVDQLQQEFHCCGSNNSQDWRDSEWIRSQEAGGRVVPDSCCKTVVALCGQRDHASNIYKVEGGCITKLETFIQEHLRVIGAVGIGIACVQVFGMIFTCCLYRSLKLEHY
inactive: [1] 0.135 | [2] 0.015 | [3] -0.072 | [4] 0.157 | [5] 0.063 | [6] 0.019 | [7] 0.025 | [8] -0.002 | [9] -0.076 | [10] -0.092 | [11] -0.054 | [12] 0.139 | [13] 0.125 | [14] 0.024 | [15] 0.094 | [16] -0.025 | [17] -0.007 | [18] 0.031 | [19] -0.063 | [20] -0.009

COX5B (UniProt P10606)
Chain of UniProt P10606 (P10606 whole entry, looked up): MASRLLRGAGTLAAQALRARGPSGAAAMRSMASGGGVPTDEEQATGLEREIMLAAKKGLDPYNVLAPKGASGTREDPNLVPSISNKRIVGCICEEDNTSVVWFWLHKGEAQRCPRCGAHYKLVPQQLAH
inactive: [1] -0.032 | [2] 0.013 | [3] 0.026 | [4] 0.011 | [5] 0.105 | [6] -0.043 | [7] 0.134 | [8] 0.221 | [9] -0.108 | [10] 0.024 | [11] 0.041 | [12] 0.031 | [13] 0.053 | [14] -0.015 | [15] -0.006 | [16] -0.151 | [17] 0.02 | [18] -0.04 | [19] -0.131 | [20] 0.034

CASTOR2 (UniProt A6NHX0)
Chain of UniProt A6NHX0 (A6NHX0 whole entry, looked up): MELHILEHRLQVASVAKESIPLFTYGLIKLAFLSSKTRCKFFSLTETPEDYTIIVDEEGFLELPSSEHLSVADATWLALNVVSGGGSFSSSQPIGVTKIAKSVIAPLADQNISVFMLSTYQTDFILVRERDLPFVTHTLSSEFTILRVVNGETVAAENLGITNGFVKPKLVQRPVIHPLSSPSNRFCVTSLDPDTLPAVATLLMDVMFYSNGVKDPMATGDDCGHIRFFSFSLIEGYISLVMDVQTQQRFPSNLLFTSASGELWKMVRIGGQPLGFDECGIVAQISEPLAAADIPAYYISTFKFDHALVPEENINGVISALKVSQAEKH
inactive: [1] -0.063 | [2] 0.019 | [3] 0.011 | [4] 0.02 | [5] -0.024 | [6] -0.039 | [7] -0.019 | [8] -0.032 | [9] -0.311 | [10] -0.032 | [11] 0.076 | [12] 0.113 | [13] -0.034 | [14] 0.06 | [15] -0.072 | [16] 0.056 | [17] 0.04 | [18] -0.03 | [19] -0.005 | [20] 0.076

CLUH (UniProt O75153)
Chain of UniProt O75153 (O75153 whole entry, looked up): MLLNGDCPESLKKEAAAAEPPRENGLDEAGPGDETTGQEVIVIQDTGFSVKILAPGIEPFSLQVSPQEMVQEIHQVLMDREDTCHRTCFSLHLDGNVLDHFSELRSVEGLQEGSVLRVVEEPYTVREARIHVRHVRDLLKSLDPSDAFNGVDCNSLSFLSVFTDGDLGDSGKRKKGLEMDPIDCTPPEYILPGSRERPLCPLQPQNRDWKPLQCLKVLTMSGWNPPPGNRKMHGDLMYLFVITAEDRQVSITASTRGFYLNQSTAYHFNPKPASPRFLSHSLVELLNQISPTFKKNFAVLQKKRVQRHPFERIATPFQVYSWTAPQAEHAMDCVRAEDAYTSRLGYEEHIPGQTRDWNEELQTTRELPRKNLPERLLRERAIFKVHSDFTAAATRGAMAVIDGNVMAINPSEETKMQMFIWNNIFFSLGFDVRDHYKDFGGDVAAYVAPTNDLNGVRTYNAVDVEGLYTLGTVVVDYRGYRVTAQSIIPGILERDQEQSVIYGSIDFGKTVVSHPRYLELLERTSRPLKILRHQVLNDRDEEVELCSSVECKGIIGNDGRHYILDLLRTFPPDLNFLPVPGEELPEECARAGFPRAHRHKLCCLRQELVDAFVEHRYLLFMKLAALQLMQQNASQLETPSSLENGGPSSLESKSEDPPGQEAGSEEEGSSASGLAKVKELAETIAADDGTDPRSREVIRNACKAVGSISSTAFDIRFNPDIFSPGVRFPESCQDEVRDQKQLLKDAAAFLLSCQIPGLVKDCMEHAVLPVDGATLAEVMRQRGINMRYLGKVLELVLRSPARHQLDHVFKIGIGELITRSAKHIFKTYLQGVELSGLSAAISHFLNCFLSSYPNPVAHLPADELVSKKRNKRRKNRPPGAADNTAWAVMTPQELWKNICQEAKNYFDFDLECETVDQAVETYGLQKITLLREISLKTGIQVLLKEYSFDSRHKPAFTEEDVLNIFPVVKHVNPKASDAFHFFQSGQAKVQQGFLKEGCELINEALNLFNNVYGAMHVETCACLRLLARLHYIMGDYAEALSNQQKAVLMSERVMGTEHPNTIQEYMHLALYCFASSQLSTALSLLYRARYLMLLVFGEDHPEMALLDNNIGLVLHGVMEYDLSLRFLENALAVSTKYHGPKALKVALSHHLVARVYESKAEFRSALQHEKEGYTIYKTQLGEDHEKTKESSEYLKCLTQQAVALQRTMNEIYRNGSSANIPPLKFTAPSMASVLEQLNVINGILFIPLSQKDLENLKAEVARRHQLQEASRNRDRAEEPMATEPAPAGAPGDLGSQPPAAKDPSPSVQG
active: [8] 0.478
inactive: [1] 0.007 | [2] 0.045 | [3] 0.191 | [4] 0.108 | [5] -0.093 | [6] -0.068 | [7] 0.067 | [9] -0.022 | [10] -0.018 | [11] -0.002 | [12] -0.072 | [13] 0.023 | [14] -0.025 | [15] 0.022 | [16] 0.05 | [17] -0.08 | [18] 0.063 | [19] 0.133 | [20] 0.041

CSNK1A1 (UniProt P48729)
Chain of UniProt P48729 (P48729 whole entry, looked up): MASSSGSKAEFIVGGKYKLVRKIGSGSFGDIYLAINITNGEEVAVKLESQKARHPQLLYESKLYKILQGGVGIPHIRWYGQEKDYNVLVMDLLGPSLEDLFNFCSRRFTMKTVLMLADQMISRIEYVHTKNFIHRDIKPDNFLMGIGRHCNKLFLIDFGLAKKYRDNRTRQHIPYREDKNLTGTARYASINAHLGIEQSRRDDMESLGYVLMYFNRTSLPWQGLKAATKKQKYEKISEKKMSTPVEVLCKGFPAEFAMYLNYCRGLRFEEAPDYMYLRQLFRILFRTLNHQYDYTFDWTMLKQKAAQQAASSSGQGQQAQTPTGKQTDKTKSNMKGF
inactive: [1] -0.044 | [2] -0.156 | [3] -0.106 | [4] -0.008 | [5] 0.011 | [6] 0.033 | [7] -0.118 | [8] -0.055 | [9] 0.022 | [10] -0.086 | [11] -0.067 | [12] -0.001 | [13] 0.031 | [14] 0.019 | [15] 0.023 | [16] -0.087 | [17] 0.016 | [18] 0.048 | [19] 0.243 | [20] -0.084

CPT2 (UniProt P23786)
Chain of UniProt P23786 (P23786 whole entry, looked up): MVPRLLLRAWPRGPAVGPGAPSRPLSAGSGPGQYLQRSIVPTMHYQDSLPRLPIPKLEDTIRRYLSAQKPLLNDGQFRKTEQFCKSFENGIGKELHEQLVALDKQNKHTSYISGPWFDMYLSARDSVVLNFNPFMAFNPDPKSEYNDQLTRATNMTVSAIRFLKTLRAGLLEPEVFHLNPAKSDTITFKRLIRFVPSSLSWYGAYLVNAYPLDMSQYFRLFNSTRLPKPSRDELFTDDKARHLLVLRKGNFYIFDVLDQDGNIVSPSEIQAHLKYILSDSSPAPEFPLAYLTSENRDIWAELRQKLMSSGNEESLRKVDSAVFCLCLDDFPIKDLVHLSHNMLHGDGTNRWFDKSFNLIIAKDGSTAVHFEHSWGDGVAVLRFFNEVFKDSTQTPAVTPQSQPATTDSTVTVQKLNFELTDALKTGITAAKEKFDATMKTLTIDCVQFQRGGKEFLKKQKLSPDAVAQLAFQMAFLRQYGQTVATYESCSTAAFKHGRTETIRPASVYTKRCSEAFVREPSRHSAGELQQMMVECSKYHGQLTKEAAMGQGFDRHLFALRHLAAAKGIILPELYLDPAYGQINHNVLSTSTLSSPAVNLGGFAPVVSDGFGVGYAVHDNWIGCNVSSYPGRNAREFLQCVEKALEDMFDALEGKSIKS
active: [10] 0.763
inactive: [1] -0.115 | [2] 0.008 | [3] 0.096 | [4] -0.003 | [5] 0.217 | [6] 0.047 | [7] 0.268 | [8] 0.265 | [9] -0.076 | [11] -0.045 | [12] -0.264 | [13] 0.193 | [14] -0.052 | [15] 0.174 | [16] -0.097 | [17] -0.109 | [18] -0.08 | [19] 0.014 | [20] 0.157
